{"source": "PubChem BioAssay (NCI)", "note": "This is part of a sample that, as a whole, favours compounds with a hit. Of some 83,000 tested, about 20% had one in any assay.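 The test compound was applied at a single concentration to cells in 96-well plates for 48 hours, and percent growth was recorded.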 Values without a mark were called inactive. The source made the active and inactive calls. How the source made its calls: active means growth percent below 10; inactive means the rest.", "data": [{"system": "HOP-92 NSCLC", "experiment": "NCI-60 one-dose screen, 48 h (100 = growth as untreated, 0 = no growth, -100 = all killed)", "conditions": "10 µM unless noted", "values": [{"smiles": "COc1cc(/C=C/C(=O)c2ccc(N3CCN(C)CC3)cc2)ccc1F", "growth": "54.3%"}, {"smiles": "O=C(Nc1cccc(-c2nc(-c3ccc(NC(=O)c4cccnc4)cc3Cl)no2)c1)Nc1ccc(NC(=O)C2CC2)c(C(F)(F)F)c1", "growth": "-68.1% (active)"}, {"smiles": "CCNC(=O)Oc1ccc(/C(=C(/C)c2ccc(Cl)cc2)c2ccc(OCCN3CCCC3)cc2)cc1", "growth": "83.2%"}, {"smiles": "CS(=O)c1nccc(-c2c(-c3ccc(F)c(OCc4ccc(F)cc4)c3)nc3sccn23)n1", "note": "(stereo not drawn)", "growth": "16.9%"}, {"smiles": "CN1CCN(c2ccc(NC(=O)Nc3ccc4c(ccn4-c4cccc(C(N)=O)n4)c3)cc2C(F)(F)F)CC1", "growth": "119%"}, {"smiles": "O=c1oc2ccc(-c3ccc(F)cc3F)cc2c(=O)n1-c1ccc(F)c(F)c1", "growth": "-21.4% (active)"}, {"smiles": "N#Cc1c(NC(=O)c2ccc(F)c(Cl)c2)sc2c1CCC(=O)C2", "growth": "-37.4% (active)"}, {"smiles": "CC(C)SC1=NC(=C(C(=N1)NC2=ClC=CC=C2)C#N)C3=CC=CC=C3", "growth": "76.6%"}, {"smiles": "CCOC(=O)c1c(NCC(=O)Nc2cccc(Cl)c2)sc2c1CCCC2", "growth": "96.3%"}, {"smiles": "COc1ccc([C@H]2[C@H](O)C(=O)N2c2cc(OC)c(OC)c(OC)c2)cc1", "growth": "-4.93% (active)"}, {"smiles": "O=c1[nH]c2cc(Cl)ccc2n1C1CCN(c2ccc3nnc(Cl)n3n2)CC1", "growth": "103%"}, {"smiles": "O=C1[C@@H]2Cc3c([nH]c4ccccc34)[C@H](c3c(Cl)cccc3Cl)N2C(=O)CN1C1CCN(Cc2ccccc2)CC1", "growth": "42.8%"}, {"smiles": "CS(=O)(=O)c1ccc2c(c1)c1c(n2Cc2ccc(Cl)cc2)CCCC1", "growth": "65.7%"}, {"smiles": "O=C(CCCCCCN1CC(=O)N2[C@@H](c3ccc(Cl)c(F)c3)c3[nH]c4ccccc4c3C[C@H]2C1=O)NO", "growth": "92.2%"}, {"smiles": "O=C(c1ccc(O)cc1)[C@@H]1[C@@H]2CCCN2[C@@]2(C(=O)N(C(=O)c3ccc(F)cc3)c3ccccc32)[C@H]1c1ccc(F)cc1", "growth": "67%"}, {"smiles": "COc1cc(-c2nc(SCc3ccc(C)cc3)[nH]c(=O)c2C#N)ccc1OCc1ccccc1", "growth": "113%"}, {"smiles": "CN(C)C(=O)c1ccccc1-n1cnc2ccccc2c1=O", "growth": "117%"}, {"smiles": "CCN1C(=O)N(CC)C2SC(N/N=C/c3ccccc3)=NC21", "note": "(stereo not drawn)", "growth": "2.09% (active)"}, {"smiles": "CCOC(=O)Nc1ccc(-c2nc(-c3cccc(O)c3)c(-c3ccnc(Br)c3)[nH]2)cc1", "growth": "38.3%"}, {"smiles": "O=C1c2c(c3c4cc(Br)ccc4[nH]c3c3ccc4ccccc4c23)C(=O)N1CCN1CCCCC1", "growth": "51.3%"}, {"smiles": "CN(C)CCn1c2ccc(N)cc2c2nc3ccccc3nc21", "growth": "47.7%"}, {"smiles": "COc1ccc(-c2cc(-c3cccc4ccccc34)n3c(n2)nc2ccccc23)cc1", "growth": "38.4%"}, {"smiles": "Nc1c(C(=O)c2ccccc2)sc2nc(-c3cnccn3)cc(-c3cccs3)c12", "growth": "106%"}, {"smiles": "CCOC(=O)c1c(Nc2ccccc2)nn2c(-c3ccc(OC)c(OC)c3)ccnc12", "growth": "5.27% (active)"}, {"smiles": "O=C(COc1ccc(C2SCC(=O)N2c2ccccc2)cc1)c1ccccc1", "note": "(stereo not drawn)", "growth": "86.8%"}, {"smiles": "CCn1c2ccc(/C=N/OCCCN(C)C)cc2c2cc(/C=N/OCCCN(C)C)ccc21", "growth": "30.6%"}, {"smiles": "N/C(=N\\OC(=O)CSc1nc2ccccc2s1)c1ccc2ccccc2c1", "growth": "95.9%"}, {"smiles": "COc1ccc(-c2nc3cc(Cl)c(Cl)cc3n2CC(=O)N=Nc2c(O)[nH]c3ccc(Br)cc23)cc1", "growth": "-34% (active)"}, {"smiles": "Oc1ccc(-c2nnc(SCc3ccc(O)c4ncccc34)o2)cc1", "growth": "-15.9% (active)"}, {"smiles": "CC1=CC(=O)CC(C)(C)[C@@]1(O)/C=C/C(C)=C\\C(=O)O", "growth": "-14.6% (active)"}, {"smiles": "O=C(N/N=C\\c1ccc(Cl)cc1)c1ccc2nc(-c3ccc(Br)cc3)[nH]c2c1", "growth": "-3.66% (active)"}, {"smiles": "CS(=O)(=O)c1nccc(-c2c(-c3ccc(F)c(OCc4ccccc4)c3)nc3sccn23)n1", "growth": "-5.33% (active)"}, {"smiles": "C=CCn1c(SCC(=O)Nc2ccc(OC)cc2)nnc1-c1ccc(Cl)cc1", "growth": "68.8%"}, {"smiles": "CN1C(=O)N(C)C2Nn3c(s/c(=C\\c4ccccn4)c3=O)=NC21", "note": "(stereo not drawn)", "growth": "107%"}, {"smiles": "Oc1ccc(-c2nnc(SCc3ccc(O)c4ncccc34)n2-c2ccccc2)cc1", "growth": "4.59% (active)"}, {"smiles": "Fc1ccccc1/C=C(/C1=NCCN1)n1cnc2ccccc21", "growth": "73.7%"}, {"smiles": "COc1cnc2c(c1)C(=O)c1c-2n(CCCn2ccnc2)c(=O)c2cc(OC)c(OC)cc12", "growth": "-12.2% (active)"}, {"smiles": "CC[C@@](C)(NC(=O)C(C)(C)NC(=O)[C@@H](NC(=O)[C@@H]1CCCN1C(=O)C(C)(C)NC(=O)[C@H](CC(C)C)NC(=O)CNC(=O)C(C)(C)NC(=O)[C@@H](NC(=O)C(C)(C)NC(=O)[C@H](CCC(N)=O)NC(=O)[C@H](C)NC(=O)C(C)(C)NC(=O)[C@H](C)NC(=O)C(C)(C)NC(=O)[C@H](C)NC(=O)C(C)(C)NC(C)=O)C(C)C)C(C)C)C(=O)N[C@@H](CCC(N)=O)C(=O)N[C@@H](CCC(N)=O)C(=O)N[C@H](CO)CC1CCCCC1", "growth": "-17.2% [5 µM] (active)"}]}]}
